The results in this text go back to paper PMC5540273 (PLoS ONE, 2017).

Structures are written as SMILES.
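Also: KINOMEscan kinase panel screen.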

In this test the test system is SGK. Particulars: concentration: 1 μM,replicates: in singlicate; n = 1.
In the case of `CSc1nccc(-c2c(-c3ccc(F)cc3)ncn2CCCN2CCOCC2)n1.Cl` [SB-217146], the “%Inh” value amounted to 10%.
Consider `COc1cccc(OC)c1C(=O)Nc1cccc(-c2nn3ccccc3c2-c2ccnc(Nc3cccc(F)c3)n2)c1` [GSK361065], for which the “%Inh” value is on record as 18%.
For `O=C(NOCC1CC1)c1cc(Br)c(F)c(F)c1Nc1ccc(I)cc1Cl` the value was 0%; for `Cc1ccc(CC(=O)N2CCc3cc(-c4cn(C)c5ncnc(N)c45)ccc32)cc1` [GSK2634758], 0%.
As for `CC(C)c1nc(-c2cccc(NS(=O)(=O)c3ccccc3)c2)c(-c2ccnc(Nc3ccc4c(c3)CN(C)CC4)n2)s1` [GSK1649598], the figure is 77%; as for `Cc1ccc(C(=O)Nc2ccc(Oc3ccc4nc(NC(=O)C5CC5)cn4c3)c(F)c2)c(=O)n1-c1ccccc1`, 0%.
For `c1ccc(Oc2ccc(Nc3ccnc4ccc(-c5ccccn5)cc34)cc2)cc1` [GW407034], the “%Inh” value is listed as 0%.
Take `O=C(Nc1n[nH]c2cc(-c3ccco3)ccc12)C1CC1` [SB-737447]: the “%Inh” value is listed as 47%.
Take `C[C@@H]1CNc2c(sc3ccc4nc(-c5ccc(O)cc5)ccc4c23)C(=O)N1`: the “%Inh” value turned out to be 20%.
For `CCn1c(-c2nonc2N)nc2cncc(Br)c21` [SB-738004] the value was 45%.
For the compound `CS(=O)c1ccc(-c2coc3ccc(-c4n[nH]c(=O)o4)cc23)cc1` (stereo not drawn), the “%Inh” value is given as 31%.
As for `CN1CCN(CCCNc2nccc(-c3c(-c4ccc(F)cc4)nn4cc(C(N)=O)ccc34)n2)CC1` [GW622475], the “%Inh” value is given as 0%.
For `CC(C(=O)NC1CCN(c2ccnc(Nc3ccc(F)cc3)n2)C1)c1ccc(Cl)cc1` (stereo not drawn) [GSK1379713] the value was 0%.
Turning to `CC(=O)c1c(-c2ccncc2)[nH]c(-c2ccncc2)c1C` [GW493036], the “%Inh” value was 0%.
As for `CS(=O)(=O)c1cccc(CNc2nc(Nc3ccc4c(c3)[C@@H]3C[C@@H]4CNC3=O)ncc2C(F)(F)F)c1`, the figure is 43%; as for `FC(F)(F)c1cc(Br)cc(Nc2nccc(-c3cnn4ncccc34)n2)c1` [GW810578], 2%.
As for `CC(=O)Nc1ccc(-c2cc3ncnc(SCC(=O)O)c3s2)cc1`, the figure is 0%.
For `NC(=O)Nc1sc(-c2ccc(F)cc2)cc1C(N)=O` [GW789449] the value was 1%.
Take `CN(c1cccc(CNc2nc(Nc3ccc4c(c3)CC(=O)N4)ncc2C(F)(F)F)c1)S(C)(=O)=O`: the “%Inh” value turned out to be 31%.
Consider `COC(=O)Nc1nc2cc(Oc3ccc(NC(=O)Nc4cc(C(F)(F)F)ccc4Cl)cc3)ccc2[nH]1.Cl` [GW697465], for which the “%Inh” value came to 2%.
`COc1ccc(Nc2nccc(N3CCC(NC(=O)c4cccc(C#N)c4)C3)n2)cc1` (stereo not drawn) [GSK1379730]: the “%Inh” value came to 0%.
For `Cc1ccc(Nc2ccnc(Nc3ccc4c(c3)CS(=O)(=O)C4)n2)cc1O.Cl` [GW579362] the value was 0%.
As for `Cl.Cl.NC[C@H](CC1CCCCC1)NC(=O)c1ccc(-c2ccnc3[nH]ccc23)s1` [GSK1581428], the figure is 80%.
In the case of `Cc1n[nH]c2cc(Nc3ccnc(Nc4cccc(CN5CCOCC5)c4)n3)ccc12` [GW682569], the “%Inh” value is 0%.
